Screening data as filed in PubChem BioAssay.
KCNQ2 inh: rat KCNQ2 potassium channel inhibitors, primary screen, cell-based, CHO-K1, FluxOR thallium flux, B-score; AID 2156, 2009; 1.1% of 310,000 active; B-score at 10 µM; 20 min; active compounds read low;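 active means fluorescence ratio B-score at most minus 3 library SDs, with starting brightness B-score within 2 library SDs, cut at about -5.5 in these data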
KCNQ2 pot: potentiators of rat KCNQ2 potassium channel; CHO-K1 KCNQ2, FluxOR thallium flux fluorescence; active compounds read high; B-score at 10 µM; 0.54% of 310,000 active; AID 2239, 2010;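 active means fluorescence ratio B-score at least 3 SD of library B-scores, with initial fluorescence B-score within 3 of them, cut at about 5.3 in these data; same plate scores as AID 2156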;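 further: B-score of peak minus minimum over baseline fluorescence ratio after K+ and Tl+ stimulus; positive B-score means potentiation of KCNQ2 with more thallium influx and brighter signal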
Kir21 conf inh: mouse Kir2.1 channel blockers, retest, confirmation, cell-based, FluxOR thallium flux, duplicate. shares compounds with KCNQ2 pot. Kir2.1-expressing cells, FluxOR thallium flux fluorescence; active compounds read low. Tl flux remaining, % of negative control (active compounds read low), % at 10 µM. 41% of 2,300 active. AID 2032, 2009;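 active means Primary-screen hit whose thallium flux fell at least 3 control SD below untreated wells in both duplicates, with normal baseline fluorescence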;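 further: 0% = blank wells without stimulus and 100% = stimulated no-compound controls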
Target sequence (P35561 whole entry, looked up): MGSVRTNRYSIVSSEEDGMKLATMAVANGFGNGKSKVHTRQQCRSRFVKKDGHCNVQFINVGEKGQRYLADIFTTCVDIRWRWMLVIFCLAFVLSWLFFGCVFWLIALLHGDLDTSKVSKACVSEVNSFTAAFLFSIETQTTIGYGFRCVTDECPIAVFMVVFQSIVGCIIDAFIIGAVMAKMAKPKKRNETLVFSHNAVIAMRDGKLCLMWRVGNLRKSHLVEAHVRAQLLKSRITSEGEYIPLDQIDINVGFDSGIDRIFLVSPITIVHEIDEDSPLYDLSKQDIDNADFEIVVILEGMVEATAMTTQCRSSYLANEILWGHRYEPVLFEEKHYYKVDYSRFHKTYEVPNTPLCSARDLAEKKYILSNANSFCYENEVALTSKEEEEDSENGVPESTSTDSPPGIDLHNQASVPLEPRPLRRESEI
HEK293 ctr: parental HEK293 activity in Kir2.1 inhibitor counter-screen; shares compounds with KCNQ2 pot; parental HEK293 cells, FluxOR thallium flux fluorescence; 0% = unstimulated blank wells; FluxOR signal as % of negative control (100 = no effect), % at 10 µM; 19% of 2,300 active; AID 2105;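 active means dye signal at least 3 control SD above or below untreated wells in both duplicates, raw fluorescence within 3, either direction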;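 further: percent is based on the flux ratio of peak minus minimum fluorescence over baseline F0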
CHO-K1 ctr: nonspecific thallium flux increase in parental CHO-K1, confirmation, counter-screen for KCNQ2 potentiator project, cell-based, FluxOR thallium flux, duplicate. shares compounds with KCNQ2 pot. parental CHO-K1 cells, FluxOR thallium flux fluorescence; zero = vehicle mean+3SD, 100% = vehicle-minus-blank window. activity increase over 3SD of controls, % at 10 µM. 43% of 1,200 active;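 active means signal rise of at least 3 SD above the untreated control mean, in both duplicate wells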;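 further: counter screen of KCNQ2 potentiator hits so any rise reflects channel-independent effects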
KCNQ1 pot spec: human KCNQ1 channel potentiation off-target, confirmation, selectivity assay for KCNQ2 potentiator project, cell-based, CHO, FluxOR thallium flux. shares compounds with KCNQ2 pot. 28% of 1,200 active. AID 2283, 2010. activation over 3SD threshold, % at 10 µM. CHO KCNQ1 stable, FluxOR thallium flux fluorescence; beyond 3SD, as % of vehicle-control signal;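 active means fluorescence ratio rise of at least 3 SD of vehicle wells above their mean, in both replicate wells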;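 further: 0% = vehicle mean plus 3 SD and 100% = vehicle minus unstimulated blank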
KCNQ2 pot conf: rat KCNQ2 channel potentiators, confirmation, cell-based, CHO, FluxOR thallium flux, duplicate | CHO-KCNQ2 cells, FluxOR thallium flux fluorescence | potentiation, less the hit threshold, % at 10 µM | shares compounds with KCNQ2 pot | 68% of 1,200 active;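 active means fluorescence ratio rising 3 SD or more over the vehicle control mean in both replicates, plus primary screen hit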;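 further: peak minus minimum thallium fluorescence divided by baseline after K/Tl stimulus; 0% = vehicle mean plus 3 SD and 100% = vehicle minus unstimulated blank difference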
Kir21 spec: mouse Kir2.1 channel activation off-target, confirmation, selectivity assay for KCNQ2 potentiator project, cell-based, HEK293, FluxOR thallium flux; shares compounds with KCNQ2 pot; activity over 3SD threshold, % at 10 µM; HEK293 Kir2.1, FluxOR thallium flux fluorescence; 2% of 1,200 active;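 active means fluorescence ratio rise of at least 3 SD above the vehicle-control mean, seen in both replicates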;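 further: 0% = vehicle mean plus 3 SD and 100% = vehicle minus no-stimulus blank window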
KCNQ2 W236L pot: potentiators of retigabine-insensitive KCNQ2 W236L, mechanism study for KCNQ2 potentiator project, cell-based, rat KCNQ2 W236L, CHO, automated patch clamp. AID 2558, 2010. shares compounds with KCNQ2 pot. current increase over 3SD of negative controls (%), active compounds read high, % at 25 µM. 10% of 940 active. automated patch clamp current;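 active means current increase at least 3 SD of the untreated controls above them in both duplicate recordings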
Active calls of the source: *; i = inactive; . = not tested or not shown. In the library only some 1.6% were active in any assay of this set; here they are far more common.

SMILES | KCNQ2 inh | KCNQ2 pot | Kir21 conf inh | HEK293 ctr | others
CCOc1ccc(Oc2ccccc2NC(=O)CN2C(=O)NC3(CCCC3)C2=O)cc1 | i | 5.9* | i | i | CHO-K1 ctr=-7;KCNQ1 pot spec=-18;KCNQ2 pot conf=26*;Kir21 spec=-39;KCNQ2 W236L pot=i
OC(COc1c(F)cc(Br)cc1F)CN1CCc2ccccc2C1 (stereo unspecified) | i | . | 26%* | i
Cc1cc(C(C)(C)C)ccc1OCCN(C)C | i | . | . | .
CN(c1ccc(O)cc1)S(=O)(=O)c1ccc2ccccc2c1 | i | 0.65 | 50%* | i
Cc1cc(-c2ccccc2)nc(N/N=C/c2ccccc2F)n1 | i | . | . | .
CCOc1ccc(NC(=O)[C@@H]2CCC(=O)N2C2OC(=O)c3ccccc32)cc1 (stereo partly specified) | i | 0.22 | . | .
O=C(NNC1=C(C(=O)C(F)(F)F)CCC1)c1ccc(Cl)cc1 | i | 7.8* | i | i | CHO-K1 ctr=18*;KCNQ1 pot spec=-13;KCNQ2 pot conf=4.8*;Kir21 spec=-30;KCNQ2 W236L pot=i
COc1ccc(C(=O)CCN2CCN(c3ccccc3OC)CC2)cc1 | i | . | . | .
C=CCn1c(COc2ccccc2)nnc1SCC(=O)N/N=C/c1ccc(C)cc1 | i | . | . | .
CC(C)[C@H](NC(=O)NC1CCCc2ccccc21)C(=O)O (stereo partly specified) | i | . | . | .
CCc1ccc(C(=O)Nn2c(C)nc3ccccc3c2=O)cc1 | i | 1.4 | . | .
O=C(CN1C(=O)c2ccccc2C1=O)Nc1ccc(Cl)cn1 | i | 0.84 | . | .
CCN(Cc1cnn(C)c1)C(=O)c1ccc2nc(Cc3cccc(Cl)c3)oc2c1 | i | . | . | .
N=c1c2c(-c3ccccc3)c(-c3ccccc3)n(Cc3ccccc3)c2ncn1CCCn1ccnc1 | i | . | i | i
O=C(COC(=O)c1ccc(CSc2ccc(Cl)cc2)cc1)Nc1ccccc1 | i | 1.2 | . | .
Cc1ccc(OCC(O)CNCc2ccccc2)cc1C (stereo unspecified) | i | . | . | .
Cc1ccc(C(=O)OCN2C(=O)c3ccccc3C2=O)c(O)c1 | i | . | . | .
CCOC(=O)N1CCc2c(sc3nc4n(c(=O)c23)N=C(c2ccc(OC)cc2)CS4)C1 | i | 0.93 | . | .
O=C(/C=C/c1cn(CC(O)CN2CCCCC2)c2ccccc12)c1cccs1 (stereo unspecified) | i | . | . | .
O=C(C1CC2C=CC1C2)N1CCN(c2ccccc2)CC1 (stereo unspecified) | i | . | . | .
CC(C)CCC(CCNCc1ccccn1)c1ccc2c(c1)OCO2 (stereo unspecified) | i | . | 57%* | i
S=c1[nH]cnc2scc(-c3ccc(Cl)cc3)c12 | i | 9.6* | i | 142%* | CHO-K1 ctr=-5;KCNQ1 pot spec=-4;KCNQ2 pot conf=14*;Kir21 spec=-31;KCNQ2 W236L pot=i
O=C(NC(=S)NCCC1=CCCCC1)c1ccco1 | i | 12* | i | 229%* | CHO-K1 ctr=-9;KCNQ1 pot spec=-26;KCNQ2 pot conf=34*;Kir21 spec=-40;KCNQ2 W236L pot=i
Cc1nc(N2CCC(C)CC2)c2oc3ccccc3c2n1 | i | . | . | .
C=CCOC(=O)C1=C[C@@H](c2csc3ccccc23)C[C@@H](OCCCCO)O1 | i | . | . | .
SMILES | KCNQ2 inh | KCNQ2 pot | Kir21 conf inh | HEK293 ctr | others
COc1cc(CNCc2ccccn2)ccc1OCc1ccc(Cl)cc1Cl | i | . | 26%* | i
COc1ccc(CNCC(O)(c2ccccc2)c2ccccc2)cc1 | i | . | 56%* | i
CCCN(CCO)C1CCN(CCc2ccccc2)CC1 | i | . | . | .
COc1ccc(NC(=O)c2sc3nc(N4CCOCC4)c4c(c3c2N)CC(C)(C)OC4)cc1 | i | . | . | .
Fc1cc(Br)ccc1COc1ccc(-c2nnco2)cc1 | i | 1.4 | . | .
C=CCOc1ccc(CNc2ccc(NC(=O)CCC)cc2)cc1OCC | i | 1.7 | . | .
Cc1nnc(NC(=O)c2ccc(F)c(S(=O)(=O)N3CCCCC3)c2)s1 | i | 0.87 | . | .
CCCCCOc1ccc(Br)cc1/C(C)=N/NC1=NCCN1 | i | . | 16%* | i
Cc1oc(-c2ccc(Cl)cc2)nc1CS(=O)CC(=O)NC1CCCC1 (stereo unspecified) | i | 0.43 | . | .
Cc1ccc(CN=c2c([N+](=O)[O-])nn(-c3cccc(Cl)c3)n2O)cc1 | i | . | . | .
CCn1c(=S)[nH]c2scc(-c3cccs3)c2c1=O | i | 18* | i | 508%* | CHO-K1 ctr=3.7*;KCNQ1 pot spec=-18;KCNQ2 pot conf=94*;Kir21 spec=1.6*;KCNQ2 W236L pot=i
C/C(=N/NC(=O)CNC(=O)CCc1ccccc1)c1ccc(Cl)c(Cl)c1 | i | 1.1 | . | .
CCN(c1ccccc1)S(=O)(=O)c1ccc2ccccc2c1 | i | . | . | .
Cn1c(=S)[nH]c2sc3c(c2c1=O)CCC(C(C)(C)C)C3 (stereo unspecified) | i | 18* | i | 467%* | CHO-K1 ctr=-1;KCNQ1 pot spec=-11;KCNQ2 pot conf=85*;Kir21 spec=1.4*;KCNQ2 W236L pot=i
O=C(Cn1ncc2c3ccccc3n(Cc3ccccc3)c2c1=O)N1CCN(c2ncccn2)CC1 | i | 4.7 | . | .
O=C1c2ccccc2C(=O)N1CCC(c1ccc(F)cc1)c1ccco1 (stereo unspecified) | i | . | . | .
C=CCC1(CC=C)CCCN1C(=O)C1CCC(=O)N(CCc2ccc(OC)cc2)C1 (stereo unspecified) | i | . | . | .
CCOc1ccc(/C(O)=C2/C(=O)C(=O)N(CCCN3CCOCC3)C2c2ccc(F)cc2)cc1C (stereo unspecified) | i | 0.44 | . | .
CCc1ccc(OCC(=O)NNC(=S)NC(=O)C2CCCCC2)c(Br)c1 | i | . | . | .
Cc1ccc(CN2CCC(c3cc(-c4cccs4)n[nH]3)CC2)cc1 | i | . | 26%* | i
O/N=C(\c1ccccc1)C(O)c1ccccc1 (stereo unspecified) | i | . | . | .
COc1ccccc1-n1c(C)c(C(=O)O)c2cc(OC)c3ccccc3c21 | i | 0.6 | . | .
C=CCc1ccc(OCCCNCc2ccccc2)c(OC)c1 | i | 3.3 | 42%* | i
Cc1c(NC(=O)Nc2cccc(Cl)c2Cl)c(=O)n(-c2ccccc2)n1C | i | 0.3 | . | .
Oc1c(Cl)cc(Cl)c2c1NCCC2 | i | 6.3* | i | i | CHO-K1 ctr=4.8*;KCNQ1 pot spec=1.6*;KCNQ2 pot conf=6.1*;Kir21 spec=-42;KCNQ2 W236L pot=i
CC(CCN1C(Nc2ccccc2)=NC[C@@H]1Cc1ccccc1)c1ccccc1 (stereo partly specified) | i | . | 46%* | 128%*
